# Reference: PubChem BioAssay AID2536 (National Center for Advancing Translational Sciences (NCATS), 2010)
# Active and inactive are the calls of the source. The call rests on the fitted dose curve; in most records, active means well fitted curve in the direction sought with a large enough effect; inactive means no such curve, though single readings can be large or run the other way.
# Target: Pyruvate kinase PKM (Homo sapiens) (UniProt P14618)
# Experiment: Secondary Concentration-Response Assay for Activators of Human Muscle isoform 1 Pyruvate Kinase: for Probe SAR
# Settings: purified hPK-M1, ATP production, Kinase-Glo luminescence
# Description: NIH Chemical Genomics Center [NCGC]
# Matthew G. Vander Heiden, M.D., Ph.D. [Harvard Medical School, 77 Avenue Louis Pasteur, Boston, MA 02115]
# Human pyruvate kinase […] (hPK-M1) enzyme was supplied as a highly purified (>95% pure) preparation from Harvard Medical School and assayed for its ability to generate ATP from ADP using phosphoenolpyruvate (PEP) as a substrate. ATP generation was detected in a coupled reaction by luciferase-mediated luminescence, an ATP-dependent process. Pyruvate kinase substrates, PEP and ADP, were present in the assay at Km and approximately 10-fold below Km respectively. The enzyme was assayed at an intermediate level of activity to screen for both inhibitors and activators.
# NCGC Assay Protocol Summary for M1-isoform:
# Three uL of substrate mix (at r.t.) in assay buffer (50 mM Imidazole pH7.2, 50 mM KCl, 7 mM MgCl2, 0.01% Tween 20, 0.05% BSA) was dispensed into white solid bottom 1,536 well microtiter plates so that the final concentrations of substrates in the assay were 0.1 mM ADP and 0.5 mM PEP. 23 nL of compound were delivered by a pin tool and 1 uL of enzyme mix (final concentration of 1 nM) in assay buffer (4 degree Celsius) was added. Plates were incubated at room temperature for 1 hour. Two uL of detection mix (Kinase-Glo, Promega; at 4 degree Celsius protected from light) was added and luminescence read by a ViewLux (Perkin Elmer) at 1 second exposure/plate. Data were normalized to the uninhibited (row 31). Additionally, a no enzyme and 5-fold enzyme control was dispensed in row 32, split equally between the two conditions.
# Chain of Pyruvate kinase PKM (Homo sapiens) (P14618 whole entry, looked up, canonical isoform): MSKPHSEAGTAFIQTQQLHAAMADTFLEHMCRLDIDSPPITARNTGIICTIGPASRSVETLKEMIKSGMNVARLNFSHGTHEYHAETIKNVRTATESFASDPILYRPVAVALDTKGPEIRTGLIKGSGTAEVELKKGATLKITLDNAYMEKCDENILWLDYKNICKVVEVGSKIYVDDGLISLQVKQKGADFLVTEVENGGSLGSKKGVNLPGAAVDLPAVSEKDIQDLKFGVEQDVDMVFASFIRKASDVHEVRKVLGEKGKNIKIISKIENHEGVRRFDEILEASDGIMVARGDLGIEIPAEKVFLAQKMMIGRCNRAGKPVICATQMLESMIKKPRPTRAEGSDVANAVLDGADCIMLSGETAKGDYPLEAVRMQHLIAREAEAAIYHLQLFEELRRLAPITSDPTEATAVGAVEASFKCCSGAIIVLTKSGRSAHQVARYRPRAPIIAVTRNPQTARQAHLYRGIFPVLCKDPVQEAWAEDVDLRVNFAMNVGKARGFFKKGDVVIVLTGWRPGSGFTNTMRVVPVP
row,Compound,max response
1,O=C1CCc2cc(S(=O)(=O)Nc3cccc(Br)c3)ccc2N1,-2.97% (inactive)
2,CNc1cc2c(cc1S(=O)(=O)Nc1ccc(C)c(C)c1)CCC(=O)N2,-0.656% (inactive)
3,CC(C)Nc1cccc(S(=O)(=O)N2CCCN(S(=O)(=O)c3ccc4c(c3)OCCO4)CC2)c1,4.41% (inactive)
4,Cc1ccc(N[S+](=O)([O-])c2cc3c(cc2CCc2ccccc2)NC(=O)CO3)cc1C,-3.27% (inactive)
5,O=S(=O)(c1ccc2c(c1)OCCO2)N1CCN(S(=O)(=O)c2c(F)cccc2F)CC1,-8.27% (inactive)
6,O=C1CCc2cc(S(=O)(=O)Nc3cccc(B(O)O)c3)ccc2N1,-3.5% (inactive)
7,O=C1CCc2cc(S(=O)(=O)Nc3cc(F)cc(Cl)c3)c(F)cc2N1,1.25% (inactive)
8,CCNc1cccc(S(=O)(=O)N2CCCN(S(=O)(=O)c3ccc4c(c3)OCCO4)CC2)c1,8.55% (inactive)
9,O=C1CCc2cc(S(=O)(=O)Nc3ccc(F)c(Cl)c3)ccc2N1,-1.6% (inactive)
10,COc1cccc(Cn2ncc3c4sc(SC)cc4n(C)c3c2=O)c1,13.2% (inactive)
11,O=C1CCc2cc(Cl)c(S(=O)(=O)Nc3ccc(Cl)c(Cl)c3)cc2N1,1.66% (inactive)
12,Cc1cc(NS(=O)(=O)c2ccc3c(c2)CCC(=O)N3)ccc1F,2.58% (inactive)
13,Cc1ccc(NS(=O)(=O)c2ccc3c(c2)C(Cl)(Cl)C(=O)N3)cc1C,0.115% (inactive)
14,Cc1cc2c(s1)c1cnn(Cc3ccccc3F)c(=O)c1n2C,-9.51% (inactive)
15,Nc1cccc(S(=O)(=O)N2CCCN(S(=O)(=O)c3ccc4c(c3)OCCO4)CC2)c1,-0.314% (inactive)
16,Cc1ccc(Cl)cc1NS(=O)(=O)c1cc2c(cc1Cl)CCC(=O)N2,1.5% (inactive)
17,Cc1ccc(NS(=O)(=O)c2ccc3c(c2)CCC(=O)N3)cc1F,0.0639% (inactive)
18,Cc1ccc(NS(=O)(=O)c2cc3c(cc2N(C)C)CCC(=O)N3)cc1C,-0.287% (inactive)
19,Cc1c(Cl)cccc1NS(=O)(=O)c1cc2c(cc1Cl)CCC(=O)N2,0.521% (inactive)
20,O=C1CCc2cc([S+](=O)([O-])NC3CCOCC3)ccc2N1,-5.17% (inactive)

row,Compound,max response
1,O=C1CCc2cc(S(=O)(=O)Nc3ccc4ncccc4c3)ccc2N1,-1.75% (inactive)
2,Cn1c2cc(S(C)=O)sc2c2cnn(Cc3cccc(N)c3)c(=O)c21 (stereo not given),2.91% (inactive)
3,O=C1CCc2cc(S(=O)(=O)Nc3ccc(Cl)c(Cl)c3)c(F)cc2N1,2.68% (inactive)
4,O=C1CCc2cc(S(=O)(=O)Nc3cccc(Oc4ccccc4)c3)ccc2N1,-2.73% (inactive)
5,Cc1cc2c(s1)c1cnn(Cc3c(Cl)ccc(C)c3F)c(=O)c1n2C,4.91% (inactive)
6,CNc1cccc(S(=O)(=O)N2CCCN(S(=O)(=O)c3ccc4c(c3)OCCO4)CC2)c1,3.54% (inactive)
7,Cc1ccc(N(C)S(=O)(=O)c2ccc3c(c2)CCC(=O)N3)cc1C,0.78% (inactive)
8,O=C1CCc2cc(S(=O)(=O)Nc3ccc4c(c3)CCC4)ccc2N1,-1.18% (inactive)
9,O=C1CCc2cc([S+](=O)([O-])Nc3ccc(N[S+](=O)([O-])c4ccc5c(c4)CCC(=O)N5)cc3)ccc2N1,-0.299% (inactive)
10,CSc1cc2c(s1)c1cnn(Cc3cccc(N)c3)c(=O)c1n2C,7.82% (inactive)
11,CC(=O)N1c2ccc(S(=O)(=O)Nc3ccc(C)c(C)c3)cc2CC1C (stereo not given),13.1% (inactive)
12,CN(C)c1cccc(S(=O)(=O)N2CCCN(S(=O)(=O)c3ccc4c(c3)OCCO4)CC2)c1,1.92% (inactive)
13,Cc1ccc(NS(=O)(=O)c2cc3c(cc2C)OCC(=O)N3)cc1C,2.47% (inactive)
14,Cc1cc(NS(=O)(=O)c2ccc3c(c2)CCC(=O)N3)ccc1Cl,-0.197% (inactive)
15,Cc1ccc(NS(=O)(=O)c2cc3c(cc2Cl)CCC(=O)N3)cc1Cl,4.8% (inactive)
16,Cc1ccc(NS(=O)(=O)c2ccc3c(c2)CCC(=O)N3)cc1C,-6.39% (inactive)
17,Cc1ccc(NS(=O)(=O)c2ccc3c(c2)CCC(=O)N3)cc1Cl,8.72% (inactive)
18,O=C1CCc2cc(S(=O)(=O)Nc3ccc(Cl)c(Cl)c3)ccc2N1,4.63% (inactive)
19,Cc1ccc(NS(=O)(=O)c2ccc3c(c2)N(C)C(=O)CO3)cc1C,1.15% (inactive)
20,Cc1c(Cl)cccc1NS(=O)(=O)c1cc2c(cc1F)NC(=O)CC2,0.151% (inactive)
